# In PubChem BioAssay (NCI):
# Several values for one entry are separate records, joined by “and”; a condition that tells them apart may be missing. Equal entries are not always repeated. Compounds without any hit were thinned out: in the full panel of roughly 83,000, 20% have a hit.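 Testing used 96-well plates and a 48-hour single-concentration exposure. Example: -40 means 40% of the starting cells died.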 Activity calls are given as the source filed them. Rule for the calls: active = growth percent below 10; inactive = the rest. Where a SMILES comes first, the peptide text is derived from it. [ ]: non-standard residue; d: D form. ξ: configuration not given here. ξV = CC(C)C(N)C(=O)O
# How the values were obtained:
# Assay in all cases: NCI-60 one-dose screen, 48 h (100 = growth as untreated, 0 = no growth, -100 = all killed)
# NCI-H23 lung = test system: NCI-H23 lung
# NCI-H226 lung = test system: NCI-H226 lung
# NCI-H322M lung = test system: NCI-H322M lung
# HOP-62 NSCLC = test system: HOP-62 NSCLC
# NCI-H460 lung = test system: NCI-H460 lung
# HOP-92 NSCLC = test system: HOP-92 NSCLC
# NCI-H522 lung = details: 10 µM unless noted
# A549/ATCC NSCLC = test system: A549/ATCC NSCLC
# 786-0 renal = test system: 786-0 renal
# COLO 205 colon = test system: COLO 205 colon
# DU-145 prostate = test system: DU-145 prostate
# K-562 leukemia = test system: K-562 leukemia
# MALME-3M melanoma = test system: MALME-3M melanoma
# MDA-MB-231 breast = test system: MDA-MB-231 breast
# RXF 393 renal = test system: RXF 393 renal
# SF-268 CNS = test system: SF-268 CNS
# SF-295 CNS = test system: SF-295 CNS
# SF-539 CNS = test system: SF-539 CNS
# UACC-257 melanoma = test system: UACC-257 melanoma
# M14 melanoma = test system: M14 melanoma
structure (smiles),measurement,setting,value
O=c1ccn(C2CC(O)C(COC(c3ccccc3)(c3ccccc3)c3ccccc3)O2)c(=O)[nH]1 (configuration not stated),growth,NCI-H23 lung; 10 µM,101% (inactive)
same,growth,NCI-H23 lung; 100 µM,69.2% (inactive)
same,growth,NCI-H226 lung; 10 µM,91.7% (inactive)
same,growth,NCI-H226 lung; 100 µM,36.2% (inactive)
same,growth,NCI-H322M lung; 10 µM,87.5% (inactive)
same,growth,NCI-H322M lung; 100 µM,68.8% (inactive)
same,growth,HOP-62 NSCLC; 10 µM,89.2% (inactive)
same,growth,HOP-62 NSCLC; 100 µM,72% (inactive)
same,growth,NCI-H460 lung; 10 µM,91.2% (inactive)
same,growth,NCI-H460 lung; 100 µM,39.4% (inactive)
same,growth,HOP-92 NSCLC; 10 µM,87.8% (inactive)
same,growth,HOP-92 NSCLC; 100 µM,25.4% (inactive)
same,growth,NCI-H522 lung,53.6% [100 µM] (inactive)
same,growth,A549/ATCC NSCLC; 10 µM,74.8% (inactive)
same,growth,A549/ATCC NSCLC; 100 µM,44% (inactive)
same,growth,786-0 renal; 10 µM,82% (inactive)
same,growth,786-0 renal; 100 µM,65.5% (inactive)
same,growth,COLO 205 colon; 10 µM,114% (inactive)
same,growth,COLO 205 colon; 100 µM,59.4% (inactive)
same,growth,DU-145 prostate; 10 µM,107% (inactive)
same,growth,DU-145 prostate; 100 µM,55.7% (inactive)
same,growth,K-562 leukemia; 10 µM,79.1% (inactive)
same,growth,K-562 leukemia; 100 µM,26.5% (inactive)
same,growth,MALME-3M melanoma; 10 µM,94.4% (inactive)
same,growth,MALME-3M melanoma; 100 µM,70.7% (inactive)
same,growth,MDA-MB-231 breast; 10 µM,73.5% (inactive)
same,growth,MDA-MB-231 breast; 100 µM,66.1% (inactive)
same,growth,RXF 393 renal; 10 µM,86.5% (inactive)
same,growth,RXF 393 renal; 100 µM,36.6% (inactive)
same,growth,SF-268 CNS; 10 µM,83% (inactive)
same,growth,SF-268 CNS; 100 µM,42.9% (inactive)
same,growth,SF-295 CNS; 100 µM,38.2% (inactive)
same,growth,SF-539 CNS; 10 µM,97.2% (inactive)
same,growth,SF-539 CNS; 100 µM,60.3% (inactive)
same,growth,UACC-257 melanoma; 100 µM,55.2% (inactive)
same,growth,M14 melanoma; 10 µM,81.4% (inactive)
same,growth,M14 melanoma; 100 µM,52.5% (inactive)
CC[N+](CC)=c1ccc2nc3c(cc(N)c4ccccc43)oc-2c1,growth,NCI-H23 lung; 10 µM,-41.8% (active)
same,growth,NCI-H226 lung; 10 µM,-48% (active)
same,growth,NCI-H322M lung; 10 µM,-46.5% (active)
same,growth,HOP-62 NSCLC; 10 µM,-69% (active)
same,growth,NCI-H460 lung; 10 µM,-57.4% (active)
same,growth,HOP-92 NSCLC; 10 µM,-60.3% (active)
same,growth,NCI-H522 lung,-48.4% (active)
same,growth,A549/ATCC NSCLC; 10 µM,-19.4% (active)
same,growth,786-0 renal; 10 µM,-79% (active)
same,growth,COLO 205 colon; 10 µM,-44.4% (active)
same,growth,DU-145 prostate; 10 µM unless noted,-60% (active)
same,growth,K-562 leukemia; 10 µM,1.13% (active)
same,growth,MALME-3M melanoma; 10 µM,-60.9% (active)
same,growth,MDA-MB-231 breast; 10 µM,-71.5% (active)
same,growth,RXF 393 renal; 10 µM unless noted,-23.7% (active)
same,growth,SF-268 CNS; 10 µM,-54% (active)
same,growth,SF-295 CNS; 10 µM,-83% (active)
same,growth,SF-539 CNS; 10 µM,-79.7% (active)
same,growth,UACC-257 melanoma; 10 µM,-70.2% (active)
same,growth,M14 melanoma; 10 µM,-56.9% (active)
COc1ccc(CC(=O)c2ccc(O)cc2O)cc1,growth,NCI-H23 lung; 10 µM,104% (inactive)
same,growth,NCI-H226 lung; 10 µM,133% (inactive)
same,growth,NCI-H322M lung; 10 µM,122% (inactive)
same,growth,HOP-62 NSCLC; 10 µM,88.4% (inactive)
same,growth,NCI-H460 lung; 10 µM,115% (inactive)
same,growth,HOP-92 NSCLC; 10 µM,94.4% (inactive)
same,growth,NCI-H522 lung,4.52% (active)
same,growth,A549/ATCC NSCLC; 10 µM,109% (inactive)
same,growth,786-0 renal; 10 µM,96.5% (inactive)
same,growth,COLO 205 colon; 10 µM,207% (inactive)
same,growth,DU-145 prostate; 10 µM unless noted,138% (inactive)
same,growth,K-562 leukemia; 10 µM,98.7% (inactive)
same,growth,MALME-3M melanoma; 10 µM,128% (inactive)
same,growth,MDA-MB-231 breast; 10 µM,117% (inactive)
same,growth,RXF 393 renal; 10 µM unless noted,144% (inactive)
same,growth,SF-268 CNS; 10 µM,132% (inactive)
same,growth,SF-295 CNS; 10 µM,113% (inactive)
same,growth,SF-539 CNS; 10 µM,99.3% (inactive)
same,growth,UACC-257 melanoma; 10 µM,119% (inactive)
same,growth,M14 melanoma; 10 µM,103% (inactive)
CC(C)C(NC(=O)CN)C(=O)O (configuration not stated) (H-Gly-[ξV]-OH),growth,NCI-H23 lung; 10 µM,101% (inactive) and 106% (inactive)
same,growth,NCI-H226 lung; 10 µM,102% (inactive) and 100% (inactive)
same,growth,NCI-H322M lung; 10 µM,100% (inactive) and 105% (inactive)
same,growth,HOP-62 NSCLC; 10 µM,106% (inactive) and 98% (inactive)
same,growth,NCI-H460 lung; 10 µM,113% (inactive) and 103% (inactive)
same,growth,HOP-92 NSCLC; 10 µM,102% (inactive)
same,growth,NCI-H522 lung,95.9% (inactive) and 89.7% (inactive)
same,growth,A549/ATCC NSCLC; 10 µM,95% (inactive) and 99.2% (inactive)
same,growth,786-0 renal; 10 µM,95.1% (inactive) and 106% (inactive)
same,growth,COLO 205 colon; 10 µM,117% (inactive) and 113% (inactive)
same,growth,DU-145 prostate; 10 µM unless noted,107% (inactive) and 110% (inactive)
same,growth,K-562 leukemia; 10 µM,92.9% (inactive) and 104% (inactive)
same,growth,MALME-3M melanoma; 10 µM,101% (inactive) and 99.8% (inactive)
same,growth,MDA-MB-231 breast; 10 µM,106% (inactive)
same,growth,RXF 393 renal; 10 µM unless noted,104% (inactive) and 108% (inactive)
same,growth,SF-268 CNS; 10 µM,104% (inactive) and 101% (inactive)
same,growth,SF-295 CNS; 10 µM,97.4% (inactive) and 101% (inactive)
same,growth,SF-539 CNS; 10 µM,103% (inactive) and 106% (inactive)
same,growth,UACC-257 melanoma; 10 µM,110% (inactive) and 101% (inactive)
same,growth,M14 melanoma; 10 µM,105% (inactive) and 108% (inactive)
CC1=CC(C)=Nc2ccc(Cl)cc2N1,growth,NCI-H23 lung; 10 µM,94.1% (inactive)
same,growth,NCI-H226 lung; 10 µM,97.6% (inactive)
same,growth,NCI-H322M lung; 10 µM,102% (inactive)
same,growth,HOP-62 NSCLC; 10 µM,105% (inactive)
same,growth,NCI-H460 lung; 10 µM,101% (inactive)
same,growth,HOP-92 NSCLC; 10 µM,96.9% (inactive)
same,growth,NCI-H522 lung,103% (inactive)
same,growth,A549/ATCC NSCLC; 10 µM,114% (inactive)
same,growth,786-0 renal; 10 µM,106% (inactive)
same,growth,COLO 205 colon; 10 µM,106% (inactive)
same,growth,DU-145 prostate; 10 µM unless noted,106% (inactive)
same,growth,K-562 leukemia; 10 µM,90.3% (inactive)
same,growth,MALME-3M melanoma; 10 µM,96.9% (inactive)
same,growth,MDA-MB-231 breast; 10 µM,110% (inactive)
same,growth,RXF 393 renal; 10 µM unless noted,113% (inactive)
same,growth,SF-268 CNS; 10 µM,98.9% (inactive)
same,growth,SF-295 CNS; 10 µM,107% (inactive)
same,growth,SF-539 CNS; 10 µM,100% (inactive)
same,growth,UACC-257 melanoma; 10 µM,104% (inactive)
same,growth,M14 melanoma; 10 µM,102% (inactive)
